# Results reported in the OligoGym collection.
# Molecular target: KCNJ11
# Experiment: pooled miR-30 sensor sort-seq; sequence = guide strand
# Conditions: shRNA
# Further: reference of the scale not given here.
row,Sequence,sensor-assay potency score (higher = more potent)
1,ATCAATGACATGGTAGATGATC,-1.55
2,TTGACGGTGTTGCCAAACTTGG,-1.46
3,TTATTGACAACGGAGAAGGCAG,-0.854
4,TTGCGTACCACCTGCATGTGGA,-0.169
5,ACATGGTAGATGATCAGCGGGG,-0.798
6,TCATCGGCCAGGTAGGAGGTGC,-0.639

# Molecular target: KCNJ4
# Experiment: as above
# Conditions: shRNA
row,Sequence,sensor-assay potency score (higher = more potent)
1,TTGTAGTGGCTCTTCTCCTCGA,-0.739
2,TAGGTCTTGTGAAAACGTGAGT,-0.691
3,ATGAAGGAGTCGATGACGCAGC,-1.02
4,AAAACGTGAGTAGTCCACCTTG,-0.537
5,TAGTCCACCTTGTAGTGGCTCT,-0.556
6,TCGCGCACCGAAATGACCGCGT,-0.495
7,TCTCGTAGCAGAAGGCACTGGG,0.705
8,TTGGCCGTTCTTCTTGACGAAG,-1.51
9,TCGCTGGCCAGGTAGGAGCTGC,-1.22
10,TTACTCTCCTGCAGCTCCCGGG,-0.832
11,TAGCGCTGCGACTTGTTGCTCA,0.0555
12,TAGGAGATGTTGTCCAGCGGGA,-0.546
